Consider 37 compounds from paper PMC5540273 (PLoS ONE, 2017).
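Note: KINOMEscan kinase panel screen.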

The first assay relates to MELK. The settings on record: concentration: 1 μM,replicates: in singlicate; n = 1.
Turning to `Cn1ccc2ncnc(Oc3ccc(NC(=O)Nc4cccc(C(F)(F)F)c4)c(F)c3)c21`, the “%Inh” value was 10%.
With `COc1cc(Nc2nccc(N3CCC(NC(=O)c4cccc(C#N)c4)C3)n2)cc(OC)c1OC` (centres unmarked) [GSK1379751], the “%Inh” value is reported as 0%.
In the case of `c1ccc(Oc2ccc(Nc3ccnc4ccc(-c5ccccn5)cc34)cc2)cc1` [GW407034], the “%Inh” value came to 0%.
`C[C@@H](Oc1cc(-n2cnc3cc(-c4cnn(C)c4)ccc32)sc1C(N)=O)c1ccccc1Cl` [GSK580432]: the “%Inh” value was determined as 15%.
Turning to `FC(F)(F)c1cc(Br)cc(Nc2nccc(-c3cnn4ncccc34)n2)c1` [GW810578], the “%Inh” value was 7%.
Turning to `COc1cccc(CNC(=O)NC2CCN(c3ccnc(Nc4cc(OC)c(OC)c(OC)c4)n3)C2)c1` (centres unmarked) [GSK1379765], the “%Inh” value turned out to be 15%.
For the compound `Cc1n[nH]c2cc(Nc3ccnc(Nc4cccc(CN5CCOCC5)c4)n3)ccc12` [GW682569], the “%Inh” value is listed as 0%.
`O=C(NCC1CC1)c1ccc(-c2cc(C(=O)NC3CC3)ccc2F)cc1` [GW810445]: the “%Inh” value stood at 17%.
Consider `Cc1nnc(-c2ccc3occ(-c4ccc(S(C)=O)cc4)c3n2)o1` (centres unmarked), for which the “%Inh” value turned out to be 0%.
Still for that read-out and setting: for `COC(=O)c1cccc(NC(=O)NC2CCN(c3ccnc(NCc4ccc(F)cc4)n3)CC2)c1` [GSK1379860] the value was 0%; for `Cc1cccc2c(-c3ccncc3)c(-c3ccc(F)cc3)nn12.Cl` [GW461487], 0%.
As for `O=C(Nc1n[nH]c2cc(-c3ccco3)ccc12)C1CC1` [SB-737447], the “%Inh” value is given as 0%.
With `CN(c1ccccc1CNc1nc(Nc2ccc3c(c2)CC(=O)N3)ncc1C(F)(F)F)S(C)(=O)=O`, the “%Inh” value is listed as 94.3%.
Take `CC(=O)Nc1nc2cnc(Nc3cc(NC(=O)c4cccc(CC(C)(C)C#N)c4)ccc3C)nc2s1`: the “%Inh” value worked out at 8%.
Regarding `COc1ccc(Nc2nccc(N3CCC(NC(=O)c4cccc(C#N)c4)C3)n2)cc1` (centres unmarked) [GSK1379730], the “%Inh” value is listed as 0%.
Regarding `CS(=O)c1ccc(-c2coc3ccc(-c4n[nH]c(=O)o4)cc23)cc1` (centres unmarked), the “%Inh” value turned out to be 0%.
As for `CS(=O)(=O)Nc1ccc(-c2ccnc3[nH]ccc23)cc1` [GSK993273], the “%Inh” value stood at 51%.
Still for that read-out and setting: for `Cn1ccc2ncnc(Oc3ccc(NC(=O)Nc4cnn(C(C)(C)C)c4)c(Cl)c3)c21` the value was 16%.
Same read-out and setting: for `Cl.c1ccc(Oc2ccc(Nc3ccnc4cc(-c5ccc(CN6CCNCC6)o5)ccc34)cc2)nc1` [GW567142] the value was 0%.
For the compound `CSc1nccc(-c2c(-c3ccc(F)cc3)ncn2CCCN2CCOCC2)n1.Cl` [SB-217146], the “%Inh” value is 0%.
`C[C@@H](Oc1cc(-n2cnc3ccc(-c4ccncc4)cc32)sc1C(N)=O)c1ccccc1Cl` [GSK483724]: the “%Inh” value amounted to 0%.
`Nc1nccc(-c2ccc3c(N)n[nH]c3c2)n1` [GSK1034945]: the “%Inh” value turned out to be 24%.
Regarding `CC(C(=O)NC1CCN(c2ccnc(Nc3ccc(F)cc3)n2)C1)c1ccc(Cl)cc1` (centres unmarked) [GSK1379713], the “%Inh” value is 0%.
`C[C@@H]1CCN(C(=O)N2CCCC2)C[C@@H]1N(C)c1ncnc2[nH]ccc12`: the “%Inh” value is reported as 13%.
For `NC(=O)c1ccc(-c2cc3ncnc(SCC(=O)O)c3s2)cc1`, the “%Inh” value was 0%.

The next assay has as its system MERTK. The settings on record: concentration: 1 μM,replicates: in singlicate; n = 1.
Turning to `C[C@@H](Oc1cc(-n2cnc3cc(-c4ccncc4)ccc32)sc1C(N)=O)c1ccccc1Cl` [GSK479719], the “%Inh” value is reported as 86%.
Take `COc1cc2c(Nc3ccc(NC(=O)c4ccccc4)cc3)ncnc2cc1OCCCN1CCOCC1` [GSK301329]: the “%Inh” value amounted to 65%.
Consider `Cc1cccc(-c2nc(Nc3ccncc3)c3sccc3n2)n1` [GW869641], for which the “%Inh” value is recorded as 0%.
For `Cl.Cl.NC[C@H](CC1CCCCC1)NC(=O)c1ccc(-c2ccnc3[nH]ccc23)s1` [GSK1581428], the “%Inh” value is 68%.
Regarding `Cc1ccc(Nc2ccnc(Nc3ccc4c(c3)CS(=O)(=O)C4)n2)cc1O.Cl` [GW579362], the “%Inh” value came to 99.5%.
On the same count and under the same terms, for `CCOC(=O)N1CCC(n2cnc(-c3ccc(F)cc3)c2-c2ccnc(N)n2)CC1` [SB-219952] the value was 21%; for `CS(=O)(=O)c1cccc(CNc2nc(Nc3ccc4c(c3)[C@@H]3C[C@@H]4CNC3=O)ncc2C(F)(F)F)c1`, 98.6%.
In the case of `O=C(Nc1ccc(Oc2ccc3nc(NC(=O)C4CC4)cn3n2)c(F)c1)c1cccn(-c2ccccc2)c1=O`, the “%Inh” value was 96%.
In the case of `Cc1ccc(C(=O)Nc2ccc(Oc3ccc4nc(NC(=O)C5CC5)cn4c3)c(F)c2)c(=O)n1-c1ccccc1`, the “%Inh” value was 99.2%.
As to `CCN1CCN(CCCC(=O)Nc2n[nH]c3nc(-c4ccc(O)cc4)c(Br)cc23)CC1` [SB-731579], the “%Inh” value was found to be 2%.
`COC(=O)c1cccc(NC(=O)NC2CCN(c3ccnc(Nc4cc(OC)c(OC)c(OC)c4)n3)C2)c1` (centres unmarked) [GSK1379767]: the “%Inh” value is on record as 40%.
As for `Cn1cc(-c2cccc3c(N)c(C(N)=O)nnc23)cn1`, the “%Inh” value came out at 0%.
As to `Cn1ccc2ncnc(Oc3ccc(NC(=O)Nc4cccc(C(F)(F)F)c4)c(F)c3)c21`, the “%Inh” value amounted to 98%.
As for `COc1cc(Nc2nccc(N3CCC(NC(=O)c4cccc(C#N)c4)C3)n2)cc(OC)c1OC` (centres unmarked) [GSK1379751], the “%Inh” value was 9%.
As for `c1ccc(Oc2ccc(Nc3ccnc4ccc(-c5ccccn5)cc34)cc2)cc1` [GW407034], the “%Inh” value is 9%.
Consider `C[C@@H](Oc1cc(-n2cnc3cc(-c4cnn(C)c4)ccc32)sc1C(N)=O)c1ccccc1Cl` [GSK580432], for which the “%Inh” value is listed as 100%.
On to `FC(F)(F)c1cc(Br)cc(Nc2nccc(-c3cnn4ncccc34)n2)c1` [GW810578], for which the “%Inh” value was found to be 14%.
Same read-out and setting: for `COc1cccc(CNC(=O)NC2CCN(c3ccnc(Nc4cc(OC)c(OC)c(OC)c4)n3)C2)c1` (centres unmarked) [GSK1379765] the value was 17%; for `Cc1n[nH]c2cc(Nc3ccnc(Nc4cccc(CN5CCOCC5)c4)n3)ccc12` [GW682569], 85%.
Consider `O=C(NCC1CC1)c1ccc(-c2cc(C(=O)NC3CC3)ccc2F)cc1` [GW810445], for which the “%Inh” value stood at 0%.
As for `Cc1nnc(-c2ccc3occ(-c4ccc(S(C)=O)cc4)c3n2)o1` (centres unmarked), the “%Inh” value stood at 0%.
As to `COC(=O)c1cccc(NC(=O)NC2CCN(c3ccnc(NCc4ccc(F)cc4)n3)CC2)c1` [GSK1379860], the “%Inh” value was found to be 0%.
For `Cc1cccc2c(-c3ccncc3)c(-c3ccc(F)cc3)nn12.Cl` [GW461487], the “%Inh” value was 5%.
Take `O=C(Nc1n[nH]c2cc(-c3ccco3)ccc12)C1CC1` [SB-737447]: the “%Inh” value is listed as 0%.
For the compound `CN(c1ccccc1CNc1nc(Nc2ccc3c(c2)CC(=O)N3)ncc1C(F)(F)F)S(C)(=O)=O`, the “%Inh” value is 97.3%.
With `CC(=O)Nc1nc2cnc(Nc3cc(NC(=O)c4cccc(CC(C)(C)C#N)c4)ccc3C)nc2s1`, the “%Inh” value is 31%.
Regarding `COc1ccc(Nc2nccc(N3CCC(NC(=O)c4cccc(C#N)c4)C3)n2)cc1` (centres unmarked) [GSK1379730], the “%Inh” value came to 24%.
Consider `CS(=O)c1ccc(-c2coc3ccc(-c4n[nH]c(=O)o4)cc23)cc1` (centres unmarked), for which the “%Inh” value is listed as 0%.
With `CS(=O)(=O)Nc1ccc(-c2ccnc3[nH]ccc23)cc1` [GSK993273], the “%Inh” value stood at 56%.
On the same count and under the same terms, for `Cn1ccc2ncnc(Oc3ccc(NC(=O)Nc4cnn(C(C)(C)C)c4)c(Cl)c3)c21` the value was 65%.
`Cl.c1ccc(Oc2ccc(Nc3ccnc4cc(-c5ccc(CN6CCNCC6)o5)ccc34)cc2)nc1` [GW567142]: the “%Inh” value is listed as 0%.
On to `CSc1nccc(-c2c(-c3ccc(F)cc3)ncn2CCCN2CCOCC2)n1.Cl` [SB-217146], for which the “%Inh” value is 5%.
For the compound `C[C@@H](Oc1cc(-n2cnc3ccc(-c4ccncc4)cc32)sc1C(N)=O)c1ccccc1Cl` [GSK483724], the “%Inh” value was determined as 35%.
As for `Nc1nccc(-c2ccc3c(N)n[nH]c3c2)n1` [GSK1034945], the “%Inh” value is given as 16%.
With `CC(C(=O)NC1CCN(c2ccnc(Nc3ccc(F)cc3)n2)C1)c1ccc(Cl)cc1` (centres unmarked) [GSK1379713], the “%Inh” value stood at 0%.
For the compound `C[C@@H]1CCN(C(=O)N2CCCC2)C[C@@H]1N(C)c1ncnc2[nH]ccc12`, the “%Inh” value worked out at 0%.
Take `NC(=O)c1ccc(-c2cc3ncnc(SCC(=O)O)c3s2)cc1`: the “%Inh” value worked out at 0%.
